Assay outcomes: PubChem BioAssay, several laboratories
CCHFV vOTU inh = blocks the CCHF virus ovarian tumor domain protease. inhibition, % at 11.5 µM. AID 651958. CCHFV vOTU protease, Pep-AMC fluorescence. actives 0.55% (n = 370,000); in the data active = inhibition above about 30%
PrP 5UTR inh = inhibition of PrP 5' UTR reporter expression; cell-based PrP 5' UTR mRNA reporter, plate reader; inhibition, % (test concentration not listed); actives 0.35% (n = 340,000); AID 488862; in the data active = inhibition above about 52%
BJeLR viability = BJeLR cell viability loss; actives 0.17% (n = 300,000); inhibition, % (concentration not given with the values); BJeLR (HRASV12) viability, CellTiter-Glo ATP luminescence, 48 h; AID 1554; in the data active = inhibition above about 50%; inconclusive = no clear call, values can overlap the other calls
PfHsp40 yeast = restores yeast growth despite PfHsp40 toxicity; S. cerevisiae expressing PfHsp40, growth rescue, ATP luminescence; growth rescue, % at 12.5 µM; actives 0.68% (n = 340,000); AID 504582; in the data active = growth rescue above about 28%, passing the limit was not always enough; inconclusive = no clear call, values can overlap the other calls;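 also: yeast W303a lacking pdr1 and pdr3 grown in galactose medium; growth measured after three days at 30 °C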
Y pestis TopoI = Y. pestis Topo-I inhibition via cleavage products. Y. pestis Topo-I cleavage product accumulation, plate reader. activity, % at 10 µM. actives 0.064% (n = 360,000). AID 504884; in the data active = activity above about 50%, passing the limit was not always enough; inconclusive = no clear call, values can overlap the other calls
PrPC surface inh = reduces human prion protein on the cell surface | actives 0.43% (n = 370,000) | inhibition, % at 13.8 µM | cell surface PrPC, TR-FRET read-out | P04156; in the data active = inhibition above about 24%
PrP UTR cherry = prion 5' UTR mRNA inhibition, cherry-pick retest; actives 48% (n = 1,100); inhibition, % at 2.5 µM; cell-based prion protein 5' UTR reporter, plate reader; AID 504592; shares compounds with PrP 5UTR inh; in the data active = inhibition above about 54%; inconclusive = no clear call, values can overlap the other calls
Hits are given with their value; . = inactive; ? = inconclusive; / = no result shown. Shown are actives, neighbours in structure and some others; about 2% of the full set was active somewhere.

SMILES	CCHFV vOTU inh	PrP 5UTR inh	BJeLR viability	PfHsp40 yeast	Y pestis TopoI	PrPC surface inh	PrP UTR cherry
CCOc1ccc(OCCN(C)Cc2ccccc2)cc1	.	.	.	.	.	.	/
O=C(O)C1CCCN1C(=O)c1cccc(Cl)c1 (stereo not drawn)	.	/	/	/	/	.	/
Cc1ccc(/C=C2/SC(=S)N(c3ccc(S(=O)(=O)Nc4nccs4)cc3)C2=O)cc1	.	83.1	.	.	.	.	.
O=C(c1cc2n(n1)C(C(F)(F)F)CC(c1ccco1)N2)N1CCc2ccccc2C1 (stereo not drawn)	.	64.4	.	.	.	.	.
CCCCOc1ccc(C(=O)NC2CCCCN(Cc3ccc(C)cc3)C2=O)cc1 (stereo not drawn)	.	/	/	/	/	.	/
COC(=O)C(C(C)=O)C1=C/C(=N\S(=O)(=O)c2ccc(C)cc2)c2ccccc2C1=O (stereo not drawn)	/	.	.	.	.	/	/
c1ccc(Cc2cnc(N3CCN(Cc4cccc(-c5ccsc5)n4)CC3)nc2)cc1	.	/	/	/	/	.	/
O=C(/C=C/c1ccccc1)Nc1cccc(C(=O)O)c1	.	79.8	.	.	.	.	81.7
CCN(C[C@H]1N[C@@](Cc2ccccc2)(C(=O)OC)[C@H]2C(=O)N(Cc3ccccc3)C(=O)[C@@H]12)S(=O)(=O)c1ccc(C(F)(F)F)cc1	.	86	/	.	.	.	.
CNc1nc2c(C)cccn2c(=O)c1C=NCc1ccccc1	.	78	.	.	.	.	.
COc1cccc(-c2nc3n(n2)C(c2cccs2)C(C(=O)Nc2cccnc2)=C(C)N3)c1 (stereo not drawn)	.	85.2	.	.	.	.	.
CCNC(=S)NNC(=O)c1cc(-c2ccccc2C)nc2ccccc12	/	.	.	.	.	/	/
CC(C)CNC(=O)c1coc(=O)c(Br)c1	.	.	.	.	.	.	/
COc1cccc(/C=N/Nc2ncnc(N)c2[N+](=O)[O-])c1OC	/	.	.	.	.	/	/
CC(C)CCN(C(=S)Nc1cccc(F)c1)C1CCN(C(C)C)CC1	.	79	.	.	.	.	.
CCOC(=O)C(C)Oc1cccc2c(=O)n(CC(=O)NCc3ccc(F)cc3)ccc12 (stereo not drawn)	.	79	.	.	.	.	91
Cc1ccc(SC(C)c2nc(-c3ccccc3)no2)cc1 (stereo not drawn)	.	74.6	.	.	.	.	.
CC1S/C(=N/N=C/c2cccs2)NC1=O (stereo not drawn)	.	.	.	.	.	.	/
COc1cccc2c1C(=O)c1c(O)c3c(c(O)c1C2=O)C[C@@](O)(C(=O)CO)C[C@@H]3O[C@H]1C[C@H](N)[C@@H](O)[C@H](C)O1	/	74.7	74.1	.	.	/	87.4
Brc1ccc(N=Nc2ccc3ccccc3n2)cc1	.	82.0	.	.	.	.	80.1
COC(=O)Cc1[nH]n(-c2nc3ccccc3s2)c(=O)c1C(C)=Nc1ccc(C)cc1	.	92.4	.	.	.	.	91.9
CCCCNC(=O)N1CCC(c2nc3ccc(Cl)cc3[nH]2)CC1	.	/	/	/	/	.	/
CCOC(=O)N1CCN(C(=O)C[C@H]2C[C@@]3(C(=O)OC)C(=C[C@H](COCc4ccccc4)O[C@@H]3C)N(CCC3=CCCCC3)C2=O)CC1	.	/	/	/	/	.	/
COc1ccc2cc(C(N)=O)/c(=N\NC(=O)c3ccccc3)oc2c1	.	53.1	.	.	.	.	.
CCCCC[C@@H]1C=C(C(=O)O)[C@H](c2ccc(CC)cc2)N1S(=O)(=O)c1ccc(C)cc1	.	.	/	.	.	.	/
SMILES	CCHFV vOTU inh	PrP 5UTR inh	BJeLR viability	PfHsp40 yeast	Y pestis TopoI	PrPC surface inh	PrP UTR cherry
Cc1cc(N)nc(=O)n1C1CC(O)C(CO)O1 (stereo not drawn)	.	59	/	.	.	.	.
CCc1ccccc1NC(=O)CSc1nc2ccccc2nc1N1CCOCC1	.	58	.	.	.	.	.
COc1ccc(-c2nsc3c(N4CCCCC4)ncnc23)cc1	.	72	.	.	.	.	70
Cc1cccc(-n2ncc3c(N(C)C4CCCCC4)ncnc32)c1	.	78	.	.	.	.	69
CCC(C)(C)c1ccc(Oc2ccc(N)cc2)cc1	.	87.3	.	.	.	.	88.5
COc1ccc(Oc2c(-c3cccs3)cnn(-c3ccc(C)cc3)c2=O)cc1	/	/	/	/	/	.	/
COc1ccc(C(=O)/C=C2\Sc3ccccc3N2C)cc1	.	.	.	.	.	.	/
O=C(C1CCCN1S(=O)(=O)c1cccc2ccccc12)N1CCN(c2ccccc2)CC1 (stereo not drawn)	.	/	/	/	/	.	/
O=C(NC1CCCCC1)c1cc(C(=O)c2ccccc2Br)c[nH]1	.	71.0	.	.	.	.	.
CSc1ccc(CN(C)C(C)C(=O)Nc2ccc(F)c(F)c2F)cc1 (stereo not drawn)	.	53	.	.	.	.	.
COc1cccc2c1C(=O)c1c(O)c3c(c(O)c1C2=O)CC(O)(C(=O)CO)CC3OC1CC(N(C)C)C(O)C(C)O1 (stereo not drawn)	.	85.6	/	100.1	.	.	95.1
